Assay results reported in the supplement of paper PMC12350171.
Where a name gives a salt, the structure may show the parent alone.

Experiments:
Details in all cases: 20 µM
[1] = test system: Salmonella enterica typhimurium; assay: growth AUC normalised to DMSO control (fraction of control); higher = less growth inhibition, active = hit call of the paper
Outline: (§1)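 Pathogens passaged twice anaerobically were inoculated at a starting OD578 of 0.01 into pre-reduced mGAM plates with drug at 20 μM and 1% DMSO, sealed with breathable membranes. Haemophilus parainfluenzae medium was supplemented with hemin and NAD. OD578 was read hourly for 24 h, with three biological replicates. Growth-curve AUC was computed by the trapezoidal rule up to the exponential-to-stationary transition and normalised to DMSO controls on the same plate.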

[2] = test system: Shigella flexneri; assay: as above
Outline: as §1

[3] = test system: Vibrio cholerae; assay: as above
Outline: as §1

[4] = test system: Yersinia pseudotuberculosis; assay: as above
Outline: as §1

[5] = test system: P. vulgatus RND KO; assay: growth AUC normalised to DMSO control (median) (fraction of control); higher = less growth inhibition, active = hit call of the paper
Outline: (§2)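 Each strain went through two overnight passages under anaerobic conditions before growth in mGAM in 96-well plates, starting at OD578 0.01, with each compound from the approved-drug library at 20 μM and 1% DMSO. Inside an anaerobic incubator, OD578 was recorded every hour for 24 h. Growth curves were cut off at entry into stationary phase, and the area under the curve was calculated by the trapezoidal rule and normalised to vehicle wells on the same plate. Reported values are medians of three biological replicates.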

[6] = test system: P. vulgatus WT; assay: as above
Outline: as §2

[7] = test system: S. enterica typhimurium WT; assay: as above
Outline: as §2

[8] = test system: S. enterica typhimurium tolC KO; assay: as above
Outline: as §2

Measured: growth AUC normalised to DMSO control
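Throughout, for growth AUC normalised to DMSO control (median): active when median AUC fell below 0.1.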

O=C(O)Cc1ccc(-c2ccccc2)cc1 [Felbinac]
inactive: [1] 1.03 | [2] 0.977 | [3] 0.996 | [4] 0.994 | [5] 1 | [6] 1.01 | [7] 1.01 | [8] 0.988

NC(=O)c1cnccn1 [Pyrazinamide]
inactive: [1] 0.99 | [2] 0.92 | [3] 0.993 | [4] 0.99 | [5] 0.992 | [6] 0.993 | [7] 0.999 | [8] 0.999

CN(C)CCOC(c1ccc(Cl)cc1)c1ccccn1 (stereo not given) [Carbinoxamine maleate salt]
inactive: [1] 1.01 | [2] 1.08 | [3] 1.04 | [4] 0.989 | [5] 1.07 | [6] 1.09 | [7] 1 | [8] 0.997

CCC(Cc1c(I)cc(I)c(N)c1I)C(=O)O (stereo not given) [Iopanoic acid]
inactive: [1] 1.01 | [2] 1.01 | [3] 1.01 | [4] 0.989 | [5] 0.999 | [6] 1 | [7] 1.01 | [8] 0.987

Cc1c(Cl)cccc1Nc1ccccc1C(=O)O [Tolfenamic acid]
inactive: [1] 1 | [2] 0.961 | [3] 0.901 | [4] 0.963 | [5] 0.802 | [6] 0.803 | [7] 1.02 | [8] 0.992

COc1cc(N)c(Cl)cc1C(=O)NC1CCN(CCCOc2ccc(F)cc2)CC1OC (stereo not given) [Cisapride]
inactive: [1] 1 | [2] 1.01 | [3] 0.929 | [4] 0.989 | [5] 0.945 | [6] 0.941 | [7] 1 | [8] 0.947

CC(Oc1c(Cl)cccc1Cl)C1=NCCN1 (stereo not given) [Lofexidine]
inactive: [1] 1.01 | [2] 1 | [3] 1.01 | [4] 1.01 | [5] 1.02 | [6] 1.03 | [7] 1.02 | [8] 1

COc1ccc2c(c1)c(CC(=O)OCC(=O)O)c(C)n2C(=O)c1ccc(Cl)cc1 [Acemetacin]
inactive: [1] 0.979 | [2] 0.965 | [3] 0.985 | [4] 0.985 | [5] 0.855 | [6] 0.866 | [7] 0.993 | [8] 0.969

CCc1nn(CCCN2CCN(c3cccc(Cl)c3)CC2)c(=O)n1CCOc1ccccc1 [Nefazodone hydrochloride]
inactive: [1] 1 | [2] 0.985 | [3] 0.932 | [4] 1.01 | [5] 0.928 | [6] 0.922 | [7] 1 | [8] 0.894

c1coc(CNc2ncnc3[nH]cnc23)c1 [Kinetin]
inactive: [1] 1.01 | [2] 1.02 | [3] 1.01 | [4] 0.992 | [5] 1.01 | [6] 1.05 | [7] 1 | [8] 1.01

N[C@H]1CONC1=O [(S,-) Cycloserine]
inactive: [1] 1.01 | [2] 1.03 | [3] 1.04 | [4] 1.04 | [5] 0.897 | [6] 0.954 | [7] 0.997 | [8] 0.996

CCCNC(C)C(=O)Nc1ccccc1C (stereo not given) [Prilocaine hydrochloride]
inactive: [1] 0.987 | [2] 1 | [3] 1 | [4] 0.998 | [5] 0.99 | [6] 1 | [7] 0.992 | [8] 0.993

CCOc1ccc(Cc2nccc3cc(OCC)c(OCC)cc23)cc1OCC [Ethaverine hydrochloride]
inactive: [1] 1.01 | [2] 1.04 | [3] 1 | [4] 1.01 | [5] 1 | [6] 0.998 | [7] 1 | [8] 0.969

CCC(=O)O[C@]1(C(=O)CCl)[C@@H](C)C[C@H]2[C@@H]3CCC4=CC(=O)C=C[C@]4(C)[C@@]3(F)[C@@H](O)C[C@@]21C [Clobetasol propionate]
inactive: [1] 1.01 | [2] 1.04 | [3] 1.02 | [4] 1.01 | [5] 1.02 | [6] 1.05 | [7] 1 | [8] 0.927

Clc1ccc(CSC(Cn2ccnc2)c2ccc(Cl)cc2Cl)cc1 (stereo not given) [Sulconazole nitrate]
inactive: [1] 1.04 | [2] 1.06 | [3] 1.05 | [4] 1.02 | [5] 1.06 | [6] 1.08 | [7] 0.997 | [8] 0.911

CN[C@@H]1[C@H](O)[C@H](NC)[C@H]2O[C@@]3(O)C(=O)C[C@@H](C)O[C@H]3O[C@@H]2[C@H]1O [Spectinomycin dihydrochloride]
inactive: [2] 1.01 | [3] 1.02 | [5] 1.01 | [6] 1 | [7] 0.961 | [8] 0.871
active: [1] 0.896 | [4] 0.933

C[C@@H]1C[C@H]2[C@@H]3CCC4=CC(=O)C=C[C@]4(C)[C@@]3(Cl)[C@@H](O)C[C@]2(C)[C@@]1(OC(=O)c1ccco1)C(=O)CCl [Mometasone furoate]
inactive: [1] 1.02 | [2] 1.07 | [3] 1.01 | [4] 1.03 | [5] 1.04 | [6] 1.06 | [7] 1.01 | [8] 0.991

CCN(CC)CCOC(=O)C1(C2CCCCC2)CCCCC1 [Dicyclomine hydrochloride]
inactive: [1] 0.935 | [2] 0.978 | [3] 0.889 | [4] 0.98 | [5] 1 | [6] 1.02 | [7] 0.999 | [8] 0.933

CNCC[C@@H](Oc1ccccc1C)c1ccccc1 [Tomoxetine hydrochloride]
inactive: [1] 1.01 | [2] 1.02 | [3] 1.01 | [4] 1 | [5] 0.954 | [6] 0.969 | [7] 0.996 | [8] 0.974

CC(Cc1cccc(C(F)(F)F)c1)NCCOC(=O)c1ccccc1 (stereo not given) [Benfluorex]
inactive: [1] 0.94 | [2] 0.968 | [4] 1.01 | [5] 0.956 | [6] 0.975 | [7] 0.986 | [8] 0.98
active: [3] 0.869

COC(=O)C1=C(C)NC(C)=C(C(=O)OCCN(C)Cc2ccccc2)C1c1cccc([N+](=O)[O-])c1 (stereo not given) [Nicardipine hydrochloride]
inactive: [1] 1 | [2] 1.01 | [3] 0.966 | [4] 1 | [5] 1.02 | [6] 0.977 | [7] 1.01 | [8] 0.901

CCCNC(C)C(=O)Nc1c(C)csc1C(=O)OC (stereo not given) [Articaine hydrochloride]
inactive: [1] 0.949 | [2] 1.03 | [3] 1.08 | [4] 1.03 | [5] 1.04 | [6] 1.06 | [7] 1.01 | [8] 0.997

O=c1[nH]cc(F)c(=O)[nH]1 [5-fluorouracil]
active: [1] 0.842 | [2] 0.745 | [5] 0.0695 | [6] 0.0782
inactive: [3] 0.942 | [4] 0.927 | [7] 0.809 | [8] 0.806

CCN(CC)CCOC(=O)C(Cc1cccc2ccccc12)CC1CCCO1 (stereo not given) [Nafronyl oxalate]
inactive: [1] 0.985 | [2] 0.977 | [3] 0.943 | [4] 0.992 | [5] 0.993 | [6] 0.989 | [7] 0.994 | [8] 0.959

O=C1O[C@H]([C@@H](O)CO)C(O)=C1O [Ascorbic acid]
inactive: [1] 1.02 | [2] 1.07 | [3] 1.02 | [4] 0.989 | [5] 1.05 | [6] 1.04 | [7] 1.01 | [8] 0.997

CCN(CC)CCNC(=O)c1cc(Br)c(N)cc1OC [Bromopride]
inactive: [1] 1.01 | [2] 1.01 | [3] 1.01 | [4] 1 | [5] 1 | [6] 1.01 | [7] 1.01 | [8] 1.01

N=C(NCCCCCCNC(=N)NC(=N)Nc1ccc(Cl)cc1)NC(=N)Nc1ccc(Cl)cc1 [Chlorhexidine]
active: [1] 0.355 | [2] 0.0156 | [4] 0.307 | [5] 0.00823 | [6] 0.0134
inactive: [3] 0.954 | [7] 0.942 | [8] 0.816

COC(=O)C1=C(C#N)NC(C)=C(C(=O)OC(C)C)C1c1cccc([N+](=O)[O-])c1 (stereo not given) [Nilvadipine]
inactive: [1] 1.01 | [2] 1.03 | [3] 1.02 | [4] 1.02 | [5] 1.15 | [6] 1.12 | [7] 1 | [8] 0.922

CN(C)CCC(c1ccc(Cl)cc1)c1ccccn1 (stereo not given) [Chlorpheniramine maleate]
inactive: [1] 0.987 | [2] 0.94 | [3] 0.972 | [4] 0.956 | [5] 0.994 | [6] 0.987 | [7] 0.994 | [8] 0.996

CC(C)[C@H](N)C(=O)OCCOCn1cnc2c(=O)nc(N)[nH]c21 [Valacyclovir hydrochloride]
inactive: [1] 0.993 | [2] 1.03 | [3] 0.995 | [4] 1.01 | [5] 0.999 | [6] 1.02 | [7] 1 | [8] 1.02
